Assay results: PubChem BioAssay AID529 (NMMLSC, 2006)
Hit rate of the full screen: of about 24,000 compounds, about 50 (0.2%) were called active. About 9% were inconclusive and are not listed.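 How the source made its calls: active means inhibition above 50%; inconclusive means compound itself fluorescent, judged against control cell fluorescence; inactive means the rest.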 Shown is part of a subset that was picked to be rich in actives.

These molecules were tested against Integrin alpha-4 (Homo sapiens) (UniProt P13612) (assay: inhibitors of LDV-FITC binding to Mn2+-activated VLA-4, primary screen, Jurkat cells (AID 529;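 further: 0% = Mn2+ stimulated cells lacking compound and 100% = ligand binding without Mn2+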)). Conditions: LDV-FITC binding with Mn2+, flow cytometry, stronger effect = higher value, 100% = Mn2+-driven binding gain fully reversed, screened at 10 µM (by protocol).
Chain of Integrin alpha-4 (Homo sapiens) (P13612 whole entry, looked up): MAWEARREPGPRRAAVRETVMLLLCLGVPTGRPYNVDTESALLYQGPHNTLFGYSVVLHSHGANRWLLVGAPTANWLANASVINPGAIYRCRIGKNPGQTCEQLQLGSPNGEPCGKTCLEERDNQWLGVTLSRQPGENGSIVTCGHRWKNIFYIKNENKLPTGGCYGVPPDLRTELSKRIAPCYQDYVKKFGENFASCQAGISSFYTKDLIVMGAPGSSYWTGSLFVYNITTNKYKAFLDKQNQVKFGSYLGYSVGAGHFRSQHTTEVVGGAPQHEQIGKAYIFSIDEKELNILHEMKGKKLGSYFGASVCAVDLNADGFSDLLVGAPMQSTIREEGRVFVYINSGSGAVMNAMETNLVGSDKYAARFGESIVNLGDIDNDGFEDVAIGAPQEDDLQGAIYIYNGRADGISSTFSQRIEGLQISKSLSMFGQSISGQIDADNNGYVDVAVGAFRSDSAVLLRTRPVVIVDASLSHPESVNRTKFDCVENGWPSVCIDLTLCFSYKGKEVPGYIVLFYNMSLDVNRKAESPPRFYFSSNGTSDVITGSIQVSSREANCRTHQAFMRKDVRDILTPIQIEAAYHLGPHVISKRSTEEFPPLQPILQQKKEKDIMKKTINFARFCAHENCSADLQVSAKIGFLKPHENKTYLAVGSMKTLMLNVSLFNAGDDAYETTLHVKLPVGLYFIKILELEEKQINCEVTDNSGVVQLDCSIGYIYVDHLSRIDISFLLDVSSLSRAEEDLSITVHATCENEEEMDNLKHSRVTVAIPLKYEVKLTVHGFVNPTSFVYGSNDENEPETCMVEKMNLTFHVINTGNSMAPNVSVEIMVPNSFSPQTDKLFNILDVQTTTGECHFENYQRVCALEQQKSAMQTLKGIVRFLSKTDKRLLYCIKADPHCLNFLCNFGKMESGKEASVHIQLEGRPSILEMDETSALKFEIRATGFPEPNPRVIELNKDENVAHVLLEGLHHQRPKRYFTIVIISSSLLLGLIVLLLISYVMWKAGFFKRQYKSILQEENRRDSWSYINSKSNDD

inhibition, inactive:
O=C(CN1CCN(C(=O)c2cccc(F)c2)CC1)Nc1ccccc1F 7%
CCCS(=O)(=O)N1CCN(C(=O)c2cccs2)CC1 -15%
CCOC(=O)c1nnn(CC(=O)Nc2cccc(F)c2)c1C(=O)OCC 13.7%
COc1ccccc1CNC(=O)CCCn1c(=O)c2ccccc2n(CC(=O)NC2CCCC2)c1=O -2%
Cc1nc2ncnn2c(C)c1CCC(=O)N1CCN(C(=O)c2ccco2)CC1 10%
O=C(NCc1ccco1)c1cccn2c(=O)c3cc(Br)ccc3nc12 -34%
CN(C(=O)C1CCOC1)c1nnc(-c2cccnc2)s1 (stereo not drawn) -8%
COc1ccc(Cl)cc1S(=O)(=O)N1CCN(CC(=O)C(C)(C)C)CC1 14%
CCOC(=O)CSc1nnc(CNC(=O)c2ccco2)n1-c1ccc(F)cc1 14%
CCCN1CCN(CCCNC(=O)CN2C(=O)COc3ccccc32)CC1 1%
Cc1nn(C)c(C)c1S(=O)(=O)N1CCc2ccccc21 2%
CCCS(=O)(=O)C(=C1Nc2ccccc2N1)S(=O)(=O)CCC 0%
CCOC(=O)N1CCN(C(=O)c2ccc3nc4cc(Cl)ccc4c(=O)n3c2)CC1 6.7%
O=C(CN1C(=O)CSc2ncccc21)N1CCOCC1 -1%
COC(=O)Cn1c(=NC(=O)CSCC(=O)Nc2cc(C)on2)sc2ccccc21 -10.5%
CCCn1cc(SCC(N)=O)c2ccccc21 -4%
COc1ccccc1-n1cnc2cc(C(=O)NCC3CCCO3)ccc21 (stereo not drawn) -11%
Cc1nc(C)c2c(c1C(F)(F)F)-c1ccccc1C2(F)F -6.5%
O=C(O)C1CCN(S(=O)(=O)N2CCOCC2)CC1 0%
Cc1cccc(NC(=O)CSc2nnc(NC(=O)CN3CCOCC3)s2)c1 -21%
COc1cc(C2C(C(=O)Nc3ccc(F)cc3)=C(C)Nc3nc(CCCO)nn32)cc(OC)c1OC (stereo not drawn) -7%
COc1ccc(C2CC(c3ccc(Cl)cc3Cl)Nc3nc(N)nn32)cc1OC (stereo not drawn) -5%
NC(=O)C1(N2CCCCC2)CCN(C(=O)c2ccc(C#Cc3ccccc3)o2)CC1 3%
CCn1cc(C(=O)N2CC=C(c3ccccc3)CC2)c(=O)c2ccc(C)nc21 4%
Cc1cc(N2C(=O)c3ccc(C(=O)NCc4ccccc4)cc3C2=O)no1 3%
CC1CCCCC1NC(=O)CCS(=O)(=O)c1cccc2nonc12 (stereo not drawn) 12%
CCOc1ccc(C(=O)N(Cc2ccc(N(C)C)cc2)C2CCS(=O)(=O)C2)cc1 (stereo not drawn) -24.5%
CCOC(=O)C1CCN(C(=O)C2CCN(S(=O)(=O)c3c(C)noc3C)CC2)CC1 10%
Cc1oc(C)c(C(=O)NCCCC(=O)O)c1C(=O)NCCCC(=O)O 5%
CCCCc1nccn1CCn1ccnc1CCCC -5%
COc1ccc(CNC(=O)C2CCN(S(=O)(=O)N3CCOCC3)CC2)cc1 3%
Cc1cc(=O)n2nc(N3CCCC3C(=O)NCCCN3CC(C)CC(C)C3)sc2n1 (stereo not drawn) -1%
CCN(CC)C(=O)N1CCN(C(=O)c2ccc(C)cn2)CC1 -8%
CCOc1ccc(CCNC(=O)C2CCN(c3ccc(N4CCOCC4)nn3)CC2)cc1OCC -6%
O=C(CCCN1C(=O)C2C3C=CC(C3)C2C1=O)N1CCN(c2ccccc2)CC1 (stereo not drawn) 21%
CCOC(=O)C1(C(F)(F)F)N=C(N(C)C)OC(N(C)C)=N1 20%
Cc1cccc(N2CCN(S(=O)(=O)c3ccc4c(c3)c(=O)n(C)c(=O)n4C)CC2C)c1 (stereo not drawn) -4%
Cc1ccc(C(=O)N(CN2CCCC2=O)c2ccc(F)cc2)cc1 -10%
O=C(Cn1c(=O)n(Cc2ccco2)c(=O)c2ccccc21)NCC1CCCO1 (stereo not drawn) -8.5%
CCCC(=O)N1c2ccccc2NC2=C(C(=O)CCC2)C1c1ccc(F)cc1 (stereo not drawn) -5.3%
CCC(C)Sc1nnc(-c2c[nH]c3ccccc23)n1CCOC (stereo not drawn) 10%
COc1ccc(NC(=O)C2CCCN(S(=O)(=O)c3cccc4cccnc34)C2)cc1 (stereo not drawn) 0%
CCCC(NC(=O)c1ccccc1)c1nc2ccccc2n1Cc1ccc(C(=O)OC)o1 (stereo not drawn) 1%
Cc1ccc(NC(=O)CSc2nnc(-c3cnccn3)n2Cc2ccco2)cc1C -19.5%
O=C(CC(NS(=O)(=O)c1ccc(Cl)cc1)c1ccco1)NC1CCCC1 (stereo not drawn) 1%
Cn1c(=O)cc(SCC(=O)N2CCCC2)c2cc(Cl)ccc21 2%
CCOc1ccc(N(CC(=O)OC)S(=O)(=O)c2c(C)noc2C)cc1 13%
N#CC1=C(N)Oc2cc(O)ccc2C1C1CCCCC1 (stereo not drawn) -8%
CN(C)S(=O)(=O)c1cccc(C(=O)Nc2cccnc2)c1 -37.5%
COc1cccc(NS(=O)(=O)c2ccc3[nH]cc(C(=O)NCCCOC(C)C)c(=O)c3c2)c1 -26%
CCOC(=O)CN1CC23C=CC(O2)C(C(=O)Nc2ccc(F)cc2)C3C1=O (stereo not drawn) -44.5%
CCOC(=O)C1CCN(C(=O)CC2C(=O)N(Cc3ccccc3)C(C)c3nc4ccccc4n32)CC1 (stereo not drawn) 8%
CC1(C)CC(O)C(CCC(O)c2ccccc2)C(C)(C)N1 (stereo not drawn) -6%
CCOC(=O)N1CCN(C(=O)c2cn(C)c3ccc(S(=O)(=O)N4CCCC4)cc3c2=O)CC1 -13%
O=C(NCc1ccc2c(c1)OCO2)c1cc2c(s1)CS(=O)(=O)C2 -4%
O=C(Nc1nc2ccc(S(=O)(=O)N3CCCC3)cc2s1)C1CCCO1 (stereo not drawn) -33.5%
C=CCSc1nnc(Cn2c(=O)sc3ccccc32)n1C 5%
CCOC(=O)Cn1c2c(c(-c3ccccc3OC)cc1=O)CCCC2 16%
O=C(Cn1nc(Cc2cccnc2)c2ccccc2c1=O)NCC1CCCO1 (stereo not drawn) -1%
CCCOC(=O)c1[nH]c2c(c1C)C(=O)CC(c1cc(OC)c(OC)c(OC)c1)C2 (stereo not drawn) -2%
CCOC(=O)N1CCN(C(=O)CSc2nnc(-c3c[nH]c4ccccc34)n2CCOC)CC1 9%
COc1ccc(N2C(=O)C3CCCN3C2c2cccs2)cc1 (stereo not drawn) 8%
O=C1OC(NC(=O)c2ccccc2)C(N2CCOCC2)=C1Cl (stereo not drawn) 6%
O=C(C1CCN(S(=O)(=O)c2cccs2)CC1)N1CCCCCC1 -3%
Cn1c(=O)cc(OCCCC(=O)N2CCN(Cc3ccc4c(c3)OCO4)CC2)c2ccccc21 7%
COc1ccc(S(=O)(=O)NC2(C(F)(F)F)N=C3SCCN3C2=O)cc1 (stereo not drawn) -5%
CSC1=NCCN1C(=O)c1ccc(S(=O)(=O)N2CCOCC2)cc1 1%
O=C(NCc1ccccn1)c1cnc2sccn2c1=O -2%
CCn1c(SCC(=O)Nc2ccccc2F)nc2c(c1=O)SC(C)C2 (stereo not drawn) 3.3%
CCOc1ccc(OCC)c(NC(=O)CN(C)S(=O)(=O)c2cccc3nsnc23)c1 5%
CC(Sc1sc(=S)sc1SC(C)C(=O)O)C(=O)O (stereo not drawn) -53.5%
CCOc1ccc(NC(=O)N(CCC(C)C)C(C)c2ccco2)cc1 (stereo not drawn) -12%
O=C(NCc1ccc2c(c1)OCO2)C1CCCN(S(=O)(=O)c2cccs2)C1 (stereo not drawn) 3%
CCn1c(CSc2ncccn2)nnc1SCC(=O)N1c2ccccc2CC1C (stereo not drawn) 5.5%
COc1ccc(C2C(C(=O)Nc3ccccc3OC)=C(C)Nc3nnnn32)c(OC)c1 (stereo not drawn) 3%
COc1cc2[nH]c(=O)n(CCC(=O)NC3CCN(Cc4ccccc4)CC3)c(=O)c2cc1OC 11%
COc1ccc(NC(=O)c2c(SC)nsc2SC)cc1 -23%
CC(=O)NC(C)c1nc2ccccc2n1Cc1ccccc1F (stereo not drawn) 1%
COCCn1c(=O)[nH]c2cc(C(=O)NCc3cccnc3)ccc2c1=O -22%
Cc1ccc(C)c(N2CCN(C(=O)CCc3nc4ccccc4[nH]3)CC2)c1 -5%
CCCCOC(=O)Nc1nccs1 15.3%
CC(C)OCCCNC(=O)CNC(=O)c1cccs1 10%
CN(C)CCCNC(=O)c1ccc2[nH]c3ccccc3c2c1 -6%
CCOc1cc(S(=O)(=O)NCc2ccc3c(c2)OCO3)ccc1F -18.5%
COc1ccccc1Cn1c(=S)[nH]c2cc(C(=O)N3CCN(C)CC3)ccc2c1=O 15%
CCCCOC(=O)NCN1C(=O)C2C3C=CC(C3)C2C1=O (stereo not drawn) -15%
c1ccc(CCn2nnnc2CN2CCN(C3CCCC3)CC2)cc1 -4.5%
CC(NC(=O)COc1ccccc1)C(=O)NC1=NCCS1 (stereo not drawn) -18.5%
Cc1ccc(NC(=O)CN(C)S(=O)(=O)c2cnc[nH]2)cc1C 1%
Cc1ccccc1C(=O)NCCN=C1NS(=O)(=O)c2ccccc21 -4%
CCOC(=O)N1CCC(NC(=O)Cn2cc3c(n2)CCCCC3)CC1 -1%
Cc1nc(CNS(=O)(=O)c2cccnc2)cs1 -1%
Cc1ccc(NC(=O)C2CCCN(S(=O)(=O)c3c(C)noc3C)C2)c(C)c1 (stereo not drawn) -21%
O=C(c1ccc2c(c1)N(Cc1ccc(F)cc1)C(=O)CS2)N1CCOCC1 -5%
Cc1cccc(CSc2nnc(Cn3c(=O)sc4ccccc43)n2C)c1 2%
CCCCOc1ccc(C(=O)NCc2ccco2)cc1 -20.5%
O=C(C(Cc1ccccc1)n1cccc1)N1CCN(C2CCCCC2)CC1 (stereo not drawn) 15%
CCOc1ccc(C2C(C(=O)O)c3ccccc3C(=O)N2CCN2CCOCC2)cc1 (stereo not drawn) -12.1%
